Bioassay records (PubChem BioAssay)
A selection: hits, their analogues and other compounds. The true share with any hit is near 0.47%.
UDG counterscr – counter-screen for AID inhibitors: uracil-DNA glycosylase inhibition; Potency, µM (series often up to 115 µM), inactives show at the top dose activity change, negative = inhibition, most hits filed as inhibitors; 91,000 tested, 0.14% active; FRET deamination/UDG coupled assay, UDG read, 4 h; further: nearly all actives have a fitted effect of over 65% in size
AID inhibitor – activation induced cytidine deaminase inhibition | Q9GZX7 | 91,000 tested, 0.32% active | AID 1347428 | AID deamination FRET fluorescence, UDG-coupled, 4 h | Potency, µM (doses to about 115 µM), usual class: inhibitors; further: nearly all actives have a fitted effect of over 25% in size
Target sequence (Q9GZX7 whole entry, looked up): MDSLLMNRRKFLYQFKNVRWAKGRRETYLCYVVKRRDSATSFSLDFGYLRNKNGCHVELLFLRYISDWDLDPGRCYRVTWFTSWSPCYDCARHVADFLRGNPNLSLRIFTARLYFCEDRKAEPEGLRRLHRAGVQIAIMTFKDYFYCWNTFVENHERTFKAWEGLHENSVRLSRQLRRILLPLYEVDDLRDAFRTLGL
* hit, by the source's call; i = inactive; ? = inconclusive; [ ] = another dose, or the depositor's remark. The call rests on the fitted dose curve; in most records, active means well fitted curve in the direction sought with a large enough effect; inconclusive means small, poorly fitted or top-dose-only effect, or another doubt; inactive means no such curve, though single readings can be large; an effect the other way counts as inactive or inconclusive. On the % scale 0 is the no-effect control and ±100 the full control effect; potency means the concentration at half of the fitted maximal effect.

SMILES | UDG counterscr | AID inhibitor
CCc1cccc(C)c1Nc1c(-c2cccs2)nc2ncccn12 | 6% | ?
CN(Cc1ccccc1)c1oc(-c2cccc(Cl)c2)nc1C#N | -11% | i
COc1ccc(-c2noc(N3CCC(C(=O)N(C)c4cc(Cl)ccc4OC)CC3)n2)cc1 | -14% | 79µM*
CCn1cc2nc(SCc3cccc(C(F)(F)F)c3)n(CCc3ccccc3)c(=O)c2n1 | -14% | ?
COc1ccc2nc(Nc3nc(C)c(CCC(C)C)c(=O)[nH]3)nc(C)c2c1 | 3% | i
CC(C)Cn1c(/C=C/c2ccc(F)cc2)nc2ccccc21 | 14% | i
Cc1oc(-c2ccccc2)nc1CC(=O)Nc1ccccc1-c1ccccc1 | -13% | i
CN(CCOc1ccccc1F)Cc1nc(N)nc(N(C)C)n1 | -20% | i
O/N=C\c1ccc(OCc2ccccc2Cl)cc1 | -5% | i
CC(=O)c1ccc(NC(=O)CC2Nc3cccc4cccc(c34)NC2=O)cc1 (stereo unspecified) | ? | 79µM*
COC(=O)c1c(COc2ccc(C)nc2[N+](=O)[O-])nc2ccccc2c1-c1ccccc1 | -4% | ?
COc1ccc(NC(=O)c2nc3ccccc3nc2N2CCCCC2)cc1 | -4% | i
O=C(Nc1cccc2cnccc12)c1cccc(S(=O)(=O)N2CCCCC2)c1 | 0% | i
Cc1cc(C)c2c(-n3cccc3)c(C(=O)NCC(C)c3ccccc3)sc2n1 (stereo unspecified) | -10% | ?
CCCNC(=O)c1cccc(CNCc2ccc(F)cc2)c1 | -8% | i
CC(NC(=O)CCNC(=O)C1CCCC1)c1ccccc1 (stereo unspecified) | -12% | i
COc1cccc(CNC(=O)c2ccc3c(=O)n4nc(Nc5ccccc5)sc4nc3c2)c1 | -3% | i
ClCC(Cl)C[n+]1cccc2ccccc21 (stereo unspecified) | -7% | i
Cc1ccc(C)c(N(C)C(=O)C2CCN(c3ncnc4c3nc3n4CCCCC3)CC2)c1 | -10% | 79µM*
COc1cccc(-c2nc(N3CCCCCC3)c3ccccc3n2)c1O | 89µM* | ?
CCOCCCNC(=O)Cn1cc2c(n1)-c1c(oc(C(=O)N3CCCC3)c1C)CC2 | ? | 79µM*
COc1ccc(C2=NC(c3ccccc3)=Nc3ccc(C)cc3N2)cc1 | 79µM* | i
Cc1ccc(NC(=O)c2c(C)oc3ncnc(N4CCCCC4)c23)cc1Cl | ? | i
Cc1ccc(C(C)NC(=O)Nc2ccc(Cl)cc2F)c(C)c1 (stereo unspecified) | 1% | 14µM*
Cc1ccc(OCCn2c(C3CC(=O)N(Cc4ccc(F)cc4)C3)nc3ccccc32)c(C)c1 (stereo unspecified) | ? | 35µM*
SMILES | UDG counterscr | AID inhibitor
CN(CCCNC(=O)c1cc2c(Cl)nc3ccccc3c2s1)Cc1ccccc1 | -7% | 22µM*
CC(Oc1ccc(C(=O)c2ccccc2)cc1)C(=O)N1CCc2ccccc21 (stereo unspecified) | 79µM* | i
O=C(C1CC1)N(Cc1ccc2c(c1)CN(S(=O)(=O)c1cc(F)ccc1F)CCO2)c1ccccc1 | 89µM* | i
Nc1c(Cl)cc(C23CC4CC(CC(C4)C2)C3)cc1Cl | -7% | i
Cc1ccc(CCNC(=O)c2sc3ncccc3c2-n2cccc2)cc1 | -7% | i
CCN(CC)c1ccc(C(=O)NCc2ccco2)cc1 | 7% | i
Cc1cc(C)nc(SCc2nc3ccc(Cl)cn3c2Br)n1 | -6% | ?
O=C(CSc1nnc(-c2ccccc2Cl)o1)N1CCCc2ccccc21 | -17% | 28µM*
CN(C(=O)C1CCN(c2ncnc3c2nc2n3CCCCC2)CC1)c1ccccc1F | 2% | i
CC(C)NC(=O)Nc1cccc(C(=O)NC(C)c2cccc(Cl)c2)c1 (stereo unspecified) | 4% | i
OCC1O[C@H]([S-])[C@H](O)[C@@H](O)[C@@H]1O.[Au+] (stereo partly specified) | 3% | 25µM*
Cc1ccc2c(c1)-c1c(cnn1CC(=O)N1CCN(c3cc(C)ccc3C)CC1)CO2 | -11% | 40µM*
CC1CCCC(C)N1NC(=S)NCc1ccccc1 (stereo unspecified) | 2% | i
COc1cccc(CNC(=O)c2oc3c(c2C)-c2nn(Cc4cccc(Cl)c4)cc2CC3)c1OC | -16%[57.5 µM] | 79µM*
Cc1ccc(NC(=O)CN(C)C(=O)C(C)N2CCCC(C(F)(F)F)C2)cc1 (stereo unspecified) | 3% | i
COCCCNC(=O)c1oc2c(c1C)-c1nn(Cc3cccc(Cl)c3)cc1CC2 | -14%[57.5 µM] | 89µM*
Cc1ccc(NC(=O)c2c(C)nc3sc(C(=O)Nc4ccc(F)cc4)c(N)c3c2-c2ccccc2Cl)c(C)c1 | 11% | i
COc1ccccc1NC(=O)Cn1nc(-c2ccc(C)cc2)c2c(c1=O)CCCC2 | 5% | ?
Cc1ccc(NC(=O)COc2ccc(-c3nn(C)c(=O)c4ccccc34)cc2)cc1 | 4% | ?
COc1ccc(CNCCC(c2ccc(C)cc2)c2ccco2)cc1 (stereo unspecified) | -4% | i
COc1ccc(S(=O)(=O)N(CC(=O)NCc2ccccc2)c2ccc(C)cc2)cc1OC | -8% | i
CCCN(C(=O)CCc1nc(-c2ccc(OC)cc2)no1)c1ccccc1F | -17% | 40µM*
Cc1ccc(Sc2c(C)nn(-c3ccccc3)c2OC(=O)CC(C)C)cc1 | -19% | ?
CCc1cccc(-n2c(SCC(=O)NC(C)c3cc4ccccc4o3)nnc2N2CCOCC2)c1 (stereo unspecified) | -12% | i
O=C(Sc1ccc(Cl)cc1)c1ccccc1F | -7% | i
SMILES | UDG counterscr | AID inhibitor
CCN(CC)C(=O)CSc1nc(-c2ccccc2F)nc2c1Cc1c(CO)cnc(C)c1O2 | 5% | 28µM*
Cc1ccc(Cn2ccnc2SCC(=O)Nc2ccc3c(c2)OCO3)cc1 | ? | 79µM*
Cc1ccc(CSC2=Nc3ccccc3C3=NC(CCC(=O)NCc4cccs4)C(=O)N23)c(C)c1 (stereo unspecified) | 18% | i
Cc1ccc(CN2CCC(CNc3ncnc4onc(-c5ccc(Cl)cc5)c34)CC2)cc1 | 2% | i
CCn1c(CN2CCOCC2)nnc1SCC(=O)c1cc(C)n(CC)c1C | 5% | i
CC(=O)c1c(C)[nH]c(-c2csc(CC(=O)Nc3cccc(C)c3)n2)c1C | -13% | i
O=C(Nc1ccc(Cl)cc1)c1ccc2c(Cl)c3c(nc2c1)CCCC3 | 4% | i
COc1ccccc1CN1CCC(CNC(=O)c2cnn(-c3ccc(C)c(C)c3)c2C2CCN(C(=O)OC(C)(C)C)CC2)CC1 | 46% | ?
NNc1cccc(S(=O)(=O)c2cccc(NN)c2)c1 | 45µM* | ?
Fc1ccc(-c2ccn[nH]2)cc1 | 0% | i
Cc1oc(-c2cccc(Cl)c2)nc1CN1CCC(C(=O)NCCCN2CCN(c3ccccc3F)CC2)CC1 | -6% | i
CC(=O)N1CCc2c(sc3nc(SCC(C)C)n(-c4ccc(C)c(Cl)c4)c(=O)c23)C1 | 79µM* | 25µM*
Cc1ccc(C)c(OCC(=O)Nc2ccc(Br)cc2C(=O)O)c1 | 2% | 56µM*
COc1ccccc1C(=O)Nc1ccc(C(=O)OCc2cc(=O)n3nc(C)sc3n2)cc1 | -10% | 28µM*
CCCN(C(=O)Cc1nc(-c2ccc(OC)cc2)no1)c1ccccc1C | -3% | ?
CSc1ccc(C2CC(C)=NN2c2nc(-c3ccccc3)cs2)cc1 (stereo unspecified) | -13% | i
